# Structures can show the parent of a compound that is named as a salt.
# System: thyroid hormone receptor (endogenous TRα and TRβ)
# Set-up: species or system GH3-TRE-Luc (rat pituitary); GH3-TRE-Luc luciferase reporter, antagonist mode against 1 nM T3, loss of signal, qHTS
# Conditions: read-out: Average AC50 (uM) GH3-TRE-Antag, antagonist mode, 1 nM T3, no GH3 cytotoxicity hit
row,Compound,AC50 [µM]
1,Cc1cc(C(C)(C)C)c(O)c(C)c1Cn1c(=O)n(Cc2c(C)cc(C(C)(C)C)c(O)c2C)c(=O)n(Cc2c(C)cc(C(C)(C)C)c(O)c2C)c1=O [Cyanox CY 1790],66.5
2,NC(=O)C1(N2CCCCC2)CCN(CCCC(=O)c2ccc(F)cc2)CC1 [Pipamperone dihydrochloride],25.9
3,CCCCNc1ccc(C(=O)OCCN(CC)CC)cc1 [Depolipon],21
4,CCOC(=O)C(C)OC(=O)c1cc(Oc2ccc(C(F)(F)F)cc2Cl)ccc1[N+](=O)[O-] (centres unmarked) [Lactofen],81.8
5,CCCCC/C=C\C/C=C\C/C=C\CCCCC(=O)O [Gamolenic acid],22.9
6,C#Cc1cccc(Nc2ncnc3cc(OCCOC)c(OCCOC)cc23)c1 [Erlotinib],21.9
7,CCOc1ccc(O)cc1 [4-Ethoxyphenol],82.5
8,CCCCCCOc1ccc(N)cc1 [4-Hexyloxyaniline],59.8
9,"O=C(O)c1cc(I)cc(I)c1I [2,3,5-Triiodobenzoic acid]",> 100
10,"Nc1ccc(N)c(Cl)c1 [2-Chloro-1,4-diaminobenzene sulfate]",50.5
11,CC/C=C\C/C=C\C/C=C\CCCCCCCC(=O)OCC [Ethyl linolenate],65.3
12,CCCCCCCC/C=C/CCCCCCCC(=O)OCCO [Polyoxyethylene monoleate],81.3
13,CCC(=O)/C=C/c1ccc(OC)cc1 [1-(4-Methoxyphenyl)-1-pentene-3-one],79.8
14,CCCOc1ccc(S(=O)(=O)N2CCN(CC)CC2)cc1-c1nc2c(CC)n(Cc3ccccn3)nc2c(=O)[nH]1 [UK-343664],76.4
15,CC1(C)[C@H](/C=C(\Cl)C(F)(F)F)[C@@H]1C(=O)O[C@@H](C#N)c1cccc(Oc2ccccc2)c1 [?-Cyhalothrin],33.9
16,O=S1(=O)c2cccc3cccc(c23)N1CCCN1CCN(c2ccc(F)cc2)CC1 [Fananserin],> 50
17,CN(C)c1ccc(SC#N)cc1 [4-(Dimethylamino)phenylthiocyanate],59.1
18,COC(=O)Nc1nc2ccc([S+]([O-])c3ccccc3)cc2[nH]1 (centres unmarked) [Oxfendazole],12.2

row,Compound,AC50 [µM]
1,C/C(=C\c1csc(C)n1)[C@@H]1C[C@@H]2O[C@]2(C)CCC[C@H](C)[C@H](O)[C@@H](C)C(=O)C(C)(C)[C@@H](O)CC(=O)O1 [Epothilone B],0.0109
2,Cc1ccc(S(=O)(=O)NC2CCCCC2)cc1 [N-Cyclohexyl-4-methylbenzenesulfonamide],> 90
3,CC(O)(CS(=O)(=O)c1ccc(F)cc1)C(=O)Nc1ccc(C#N)c(C(F)(F)F)c1 (centres unmarked) [Bicalutamide],35.3
4,"O=C1CCN(c2ccccc2)N1 [3-Pyrazolidinone,1-phenyl-]",> 90
5,CCCCCCCCCCCCCCNCCO [Myralact],22.8
6,"Clc1cc(Cl)c2c(c1)N=C1CCCCCN1C2 [1,3-dichloro-6,7,8,9,10,12-hexahydroazepino[2,1-b]quinazoline hydrochloride (1:1)]",40.1
7,"O=C(c1ccccc1)c1ccc(O)cc1O [2,4-Dihydroxybenzophenone]",87
8,COc1ccc(C(CN(C)C)C2(O)CCCCC2)cc1 (centres unmarked) [Venlafaxine hydrochloride],71
9,Cn1cnc([N+](=O)[O-])c1Sc1ncnc2[nH]cnc12 [Azathioprine],> 50
10,C[C@]12CCC(=O)C=C1[C@@H]1C[C@@H]1[C@H]1[C@@H]3[C@@H]4C[C@@H]4[C@@]4(CCC(=O)O4)[C@@]3(C)CC[C@@H]12 [Drospirenone],21.9
11,Cc1cc(O)c2c(c1)C(=O)c1cccc(O)c1C2=O [Chrysophanic acid],40.7
12,c1cc2c(c(NC3=NCCN3)c1)CCCC2 [Tramazoline tosylate],37.5
13,O=C(O)C1=NN(c2ccc(S(=O)(=O)O)cc2)C(=O)C1N=Nc1ccc(S(=O)(=O)O)cc1 (centres unmarked) [FD&C Yellow 5],6.01e-06
14,CN(CC(=O)N1CCOCC1)Cc1c(Cl)cccc1NC(=O)c1ccccc1 [Fominoben hydrochloride],> 50
15,CCCCCC/C=C\CCCCCCCC(=O)O [(Z)-Hexadec-9-enoic acid],44.5
16,CCCCOCCOC(=O)c1ccccc1C(=O)OCCOCCCC [Bis(2-butoxyethyl) phthalate],67.1
17,COc1ccc(-c2coc3cc(O)cc(O)c3c2=O)cc1 [Biochanin A],67

# Source: article PMC6792352, “Limited Chemical Structural Diversity Found to Modulate Thyroid Hormone Receptor in the Tox21 Chemical Library” (Environmental Health Perspectives, 2019)
